# From PubChem
# In the library only some 1.6% were active in any assay of this set; here they are far more common.
# F-actin modifier = modifiers of cytoskeleton assembly | HUVEC TNFa F-actin phalloidin imaging, high content | AID 836 | 91,000 compounds, 0.18% hits | inhibition, % at 2 µM;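 active = inhibition above the batch mean plus 3 SD and confirmed as a hit by visual image inspection, cut at about 30% in these data, passing the limit was not always enough; inconclusive = above the inhibition threshold but rejected on visual inspection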
# VCAM1 TNFa inh = reduces TNF alpha induced VCAM1 expression in HUVEC; HUVEC TNFa-induced VCAM-1 immunofluorescence, high-content imaging; 95,000 compounds, 0.48% hits; AID 802; inhibition, % at 2 µM;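 active = inhibition above the batch mean plus 3 SD, with images confirmed as a hit by eye, cut at about 37% in these data; inconclusive = inhibition above that limit but hit not confirmed in images; inactive = inhibition not above that limit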;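 also: 0% = TNF-stimulated DMSO wells and 100% = unstimulated control wells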
# S1P2 blocker = antagonists of human S1P2 receptor; O95136; cell-based S1P2 antagonist assay, inhibition at 5 uM; inhibition, % at 5 µM; 97,000 compounds, 0.21% hits; AID 736; in the data active = inhibition above about 45%;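 also: CRE beta-lactamase reporter cells expressing human S1P2 stimulated with S1P; 0% = agonist at EC80 alone and 100% = agonist plus reference antagonist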
# Target sequence (O95136 whole entry, looked up): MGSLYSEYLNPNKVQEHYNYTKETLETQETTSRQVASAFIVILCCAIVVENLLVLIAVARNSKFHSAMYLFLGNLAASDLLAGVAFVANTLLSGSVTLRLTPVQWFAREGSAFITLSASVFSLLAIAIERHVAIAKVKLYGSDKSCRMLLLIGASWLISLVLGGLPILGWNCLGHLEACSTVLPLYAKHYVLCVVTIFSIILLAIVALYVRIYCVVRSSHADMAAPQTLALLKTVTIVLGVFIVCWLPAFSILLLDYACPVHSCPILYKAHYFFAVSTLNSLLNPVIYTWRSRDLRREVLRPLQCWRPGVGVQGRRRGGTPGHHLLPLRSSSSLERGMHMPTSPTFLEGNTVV
# HUVEC tox TNFa = HUVEC cytotoxicity counter-screen, TNF alpha stimulated; cell count reduction, % at 2 µM; AID 848; HUVEC TNFalpha-stimulated, Hoechst cell count, imaging; 93,000 compounds, 0.17% hits;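 active = cell count reduction exceeding the screen mean by over 5 SD, scaled to untreated wells per plate, cut at about 78% in these data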;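 also: cells counted after 24 h of TNF alpha exposure following the 1 h pretreatment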
# E-sel TNF inh = blocks E-selectin expression induced by TNF alpha; inhibition, % at 2 µM; HUVEC TNFa-induced E-selectin immunofluorescence, high content; 120,000 compounds, 0.71% hits;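 active = inhibition above the batch mean plus 3 SD, and confirmed as a hit on visual image review, cut at about 43% in these data; inconclusive = passes the inhibition cutoff but fails visual image review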;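 also: 0% = TNF-stimulated DMSO wells and 100% = unstimulated control wells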
# S1P2 agonist = S1P2 (human) receptor agonism | O95136 | S1P2-expressing cell line, agonist reporter read-out | activation, % at 4.5 µM | 97,000 compounds, 0.46% hits | AID 729; in the data active = activation above about 16%;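 also: 0% = vehicle low control and 100% = maximal reference agonist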
# * marks the source's active call; other numbers are inactive results; ? = inconclusive; / = no result shown.
SMILES,F-actin modifier,VCAM1 TNFa inh,S1P2 blocker,HUVEC tox TNFa,E-sel TNF inh,S1P2 agonist
Cc1ccccc1OCC(=O)Nc1ccc2c(c1)COC2=O,36*,-2,2,-33,-35,-2
CS(=O)(=O)NCc1nnc(SCC(=O)NC2CCCCC2)n1-c1ccc(F)cc1,2,1,11,7,16,103*
Cn1c(CCNC(=O)C2CCCCC2)nc2cc(NC(=O)c3cccs3)ccc21,/,/,/,/,63*,/
C=CCN(C(=O)CCC(=O)O)C1CC(=O)N(c2ccc(OC)cc2)C1=O (stereo unspecified),4,19,-3,-17,-4,-5
CCC(C)NC(=O)c1ccccc1-c1nc2ccccc2[nH]1 (stereo unspecified),/,/,/,/,-3,/
Cc1cc(NC(=O)c2nn3cccnc3c2Cl)no1,-2,4,-34,-8,/,-3
N#CC1=C(N)Oc2cc(Nc3ccccc3)ccc2C1c1ccncc1 (stereo unspecified),20,-6,4,-4,54*,-4
O=C(NNS(=O)(=O)c1ccccc1C(F)(F)F)c1cccc(S(=O)(=O)Nc2ccccc2Cl)c1,/,/,/,/,6,/
COc1ccc(-c2cc(=O)c3cc(OC)ccc3[nH]2)cc1,/,/,/,/,4,/
CCn1c(=O)c(C(=O)NNS(=O)(=O)c2ccc(Cl)cc2)c(O)c2ccccc21,/,/,/,/,-13,/
O=c1ccc2ccc(OCc3nnc(-c4ccccc4Br)o3)cc2o1,19,-8,-2,-4,73*,-2
O=C(O)c1ccc(NCc2ccncc2)cc1,-1,-16,-7,84*,/,0
CCc1nc2oc3ccccc3c(=O)c2c(=O)n1CCOC,-43,87*,2,97*,/,-4
Clc1ccc(Sc2cc(Cl)c(-c3ccccc3)nn2)cc1,10,0,1,-6,38,3
CCOc1c(Br)cc(CNc2ccc3c(c2)OCCO3)cc1OC,23,32,14,44,8,-3
O=c1c2ccc(-c3nnc4n3-c3ccccc3SC4)cc2nc2n1CCCCC2,-17,14,10,-6,-8,-3
COC(=O)c1cscc1NC(C)=O,30*,9,3,-20,9,-4
CCN1CCN(CC(=O)Nc2cccc(C)c2C)C(=O)C1=O,-15,1,17,6,0,-2
COc1cc(-c2nc(S(=O)(=O)c3ccc(C)cc3)c(N3CCOCC3)o2)cc(OC)c1OC,10,11,-55,-6,-5,18*
O=C(Oc1csc(=S)n1C(=O)c1ccccc1)c1ccccc1,-71,98*,-5,86*,-2,-8
COc1cc(NC(=O)CN2C(=O)c3ccccc3S2(=O)=O)c(OC)cc1Cl,13,-9,12,-3,0,-10
Cc1ccc(C)c(S(=O)(=O)N2CCN(C(=O)Cn3c(C(F)(F)F)nc4ccccc43)CC2)c1,8,5,5,-22,11,-3
COc1ccc2[nH]c3c(c2c1)CCn1c-3nc2sc(C(=O)Nc3ccccc3)c(C)c2c1=O,/,/,/,/,5,/
CCOC(=O)N1CCN(C(=O)c2ccc(Oc3ccc([N+](=O)[O-])cc3)cc2)CC1,/,/,/,/,62*,/
Cc1ccc2nc(-c3ccc(NC(=O)CCN4C(=O)c5ccccc5C4=O)cc3)sc2c1,/,/,/,/,65*,/
SMILES,F-actin modifier,VCAM1 TNFa inh,S1P2 blocker,HUVEC tox TNFa,E-sel TNF inh,S1P2 agonist
CCOC(=O)c1cc2c(=O)n3ccccc3nc2n(CCCOC)c1=NC(=O)C(C)(C)C,-20,-7,-43,10,1,33*
Cn1nnc(NC(=O)c2ccccc2)n1,0,-10,0,-18,-29,-5
O=C1CC(c2ccccc2)Cc2nc(N3CCc4ccccc4C3)ncc21 (stereo unspecified),-5,-7,1,7,-17,-5
O=C(CSc1nnc(Cc2ccccc2)o1)NC1CCCCC1,8,-1,-1,5,-25,-6
Cn1c(-c2c(N)n(C3CCCC3)c3nc4ccccc4nc23)nc2ccccc21,/,-21,93*,-16,-10,-15
C(=N\Nc1ncnc2nc[nH]c12)/c1cccs1,/,/,/,/,9,/
Cc1nnc2n(C3CCCCC3)c(=O)c3c4c(sc3n12)COC(C)(C)C4,5,65,3,94*,/,-3
COc1ccc(Nc2cc(C(=O)NCCCN3CCOCC3)c3ccccc3n2)cc1OC,35*,17,-14,-24,14,-3
CCCOc1ccc(C2C(C(=O)OC)=C(C)N=C3SCCC(=O)N32)cc1OCC (stereo unspecified),19,7,-41,-12,15,25*
COc1ccccc1NC(=O)c1ccc(S(=O)(=O)N2CCCC2)cc1,-1,7,20,-26,100*,-4
CCOc1ccc(OCC)c(NC(=O)CN(C)S(=O)(=O)c2ccc3nc(C)sc3c2)c1,/,/,/,/,-12,/
O=c1cc(CN2CCN(c3ccccc3F)CC2)c2cc3c(cc2o1)CCCC3,/,9,-6,-24,1,-3
Cc1cc(C)cc(NC(=S)NCCc2ccc(S(N)(=O)=O)cc2)c1,/,/,/,/,9,/
COc1ccc(C2CC(C(F)(F)F)n3nc(C(N)=O)c(Cl)c3N2)cc1OC (stereo unspecified),20,7,16,-37,1,24*
Cn1c(-c2sc3ccccc3c2Cl)n[nH]c1=S,-15,-5,-7,4,-6,-1
Cc1nc2ccc(NC(=O)c3cc(S(=O)(=O)N4CCOCC4)ccc3C)cc2s1,15,3,7,-28,92*,-4
C#CC(=O)N(c1cc(OC)ccc1OC)C(C(=O)NC1CCCC1)c1cccs1 (stereo unspecified),9,35,39,15,58*,-4
COc1cc2c3nnc(-c4ccc(F)cc4)c-3cn(Cc3ccc(F)cc3)c2cc1OC,-4,3,3,-17,-7,1
COc1cc(-c2nc(S(=O)(=O)c3ccc(Cl)cc3)c(N3CCOCC3)o2)cc(OC)c1OC,1,8,-25,4,-17,10
CSc1cccc(NC(=O)C2CCCN(S(=O)(=O)c3ccc(F)cc3)C2)c1 (stereo unspecified),4,13,-1,12,59*,-1
O=C(NCc1ccco1)C(=O)NCC1OCCCN1S(=O)(=O)c1ccccc1 (stereo unspecified),/,/,/,/,-11,/
COc1cccc(S(=O)(=O)Nc2ccc(C(=O)N3CCN(C(=O)c4ccco4)CC3)cc2)c1,1,26,-5,-2,97*,-4
CC1CCCCC1NC(=O)COC(=O)C12CC3CC(CC(Cl)(C3)C1)C2 (stereo unspecified),/,/,/,/,18,/
CC(C)(C)NC(=O)C(c1ccco1)N(C(=O)Cn1nnc(-c2ccc(F)cc2)n1)c1ccccc1F (stereo unspecified),9,5,-1,-5,/,19*
COc1ccc(C2=Nn3c(nnc3-c3ccccc3)SC2)cc1OC,14,14,-37,-10,-4,27*
COc1cc(NC(=S)N2CCC(C(O)(c3ccccc3)c3ccccc3)CC2)cc(OC)c1,/,/,/,/,-4,/
